Results taken from PubChem BioAssay (Tox21).
Where “and” joins values, the source holds several entries; their conditions need not be identical. Equal entries are not always repeated. Results filed as inconclusive are left out. The source holds several records for some structures; these can differ, active in one and inactive in another. Calls of active or inactive are those of the source. The call rests on the fitted dose curve; in most records, active means well fitted inhibition curve with a large enough effect in the signal ratio in the repeat runs; inconclusive means weak or mixed curves, or effect the other way; inactive means flat fitted curve, though single readings scatter; the % refers to the signal ratio.

Test: qHTS assay for small molecule disruptors of the mitochondrial membrane potential (AID 720635)
Conditions: HepG2 mitochondrial membrane potential, Mito-MPS dye ratio; series mostly up to 83.2 µM; ratio activity, negative = MMP loss: at the top concentration
Description: U.S. Tox21 Program National Center for Advancing Translational Sciences [NCATS] NIH Chemical Genomics Center [NCGC] U.S. Environmental Protection Agency [EPA] National Institutes of Environmental Health Sciences [NIEHS] National Toxicology Program [NTP] U.S. Food and Drug Administration [FDA] Tox21 Assay Overview: Mitochondrial membrane potential (MMP), one of the parameters for mitochondrial function, is generated by mitochondrial electron transport chain that creates an electrochemical gradient by a series of redox reactions. This gradient drives the synthesis of ATP, a crucial molecule for various cellular processes. Measuring MMP in living cells is commonly used to assess the effect of chemicals on mitochondrial function. […] The dye accumulates in the mitochondria of healthy cells as aggregates, with red fluorescence. The mitochondrial potential collapses and the dye can no longer accumulate in the mitochondria and remains in the cytoplasm in monomers, with green fluorescence.
Tox21 Assay Protocol Summary: 2,000 HepG2 cells in 5 uL/well were dispensed into black, clear-bottom 1536-well plates using a Multidrop Combi (Thermo Scientific) dispenser. The assay plates were incubated overnight at 37C to allow cells to attach to the wells, followed by the transfer of 23 nL compound or DMSO vehicle by a pin tool (Kalypsys). The plates were incubated for 1 hr at 37C and 5% CO2, followed by the addition of 5 uL of 2X Mito-MPS dye (BD Biosciences) into each well using Flying Reagent Dispenser (Aurora Discovery) and then following 30 min incubation at 37C. Fluorescence intensity (490nm excitation and 535nm emission for monomers; and 540nm excitation and 590nm emissions for aggregates) was measured using an Envision plate reader.
On the % scale 0 is the no-effect control and ±100 the full control effect; potency means the concentration at half of the fitted maximal effect.

SMILES	ratio activity, negative = MMP loss	Potency
Cn1c([N+](=O)[O-])cnc1COC(N)=O	6.41% (inactive)	–
NCCc1ccc(O)c(O)c1	16.3% (inactive)	–
Cc1cc(=O)[nH]c(C(C)C)n1	–	inactive
CCC(C)C=O (stereo not given)	–	inactive
COC(=O)Nc1nc2ccc(Sc3ccccc3)cc2[nH]1	–	4.33 µM (active)
O=C(O)c1ccc([N+](=O)[O-])cc1	–	inactive
CC#C[C@]1(O)CC[C@H]2[C@@H]3CCC4=CC(=O)CCC4=C3[C@@H](c3ccc(N(C)C)cc3)C[C@@]21C	–	10.6 µM (active)
NCc1cccc(CN)c1	–	inactive
O=C1N=C(O)CN1/N=C/c1ccc(-c2ccc([N+](=O)[O-])cc2)o1	–	3.35 µM (active) and 2.43 µM (active)
CCc1ccc(O)cc1	–	54.7 µM (active)
C=C(C)C(=O)OCCC[Si](OC)(OC)OC	–	76.1 µM (active) and inactive
C=C1CC[C@H](O)CC1=C/C=C1\CCC[C@]2(C)[C@@H]([C@H](C)/C=C/[C@H](C)C(C)C)CC[C@@H]12	–	inactive and 60.6 µM (active)
CS(=O)(=O)c1ccc([C@@H](O)[C@@H](CO)NC(=O)C(Cl)Cl)cc1	-3.73% [at 39.1 µM] (inactive)	–
CCOC(=O)[C@H](CCc1ccccc1)N[C@@H](C)C(=O)N1Cc2ccccc2C[C@H]1C(=O)O	–	inactive
CC1CC(OC(=O)c2ccccc2O)CC(C)(C)C1 (stereo not given)	–	27 µM (active)
Clc1cc(Cl)c(Cl)cc1Cl	–	inactive
CCCCCCCCC	–	inactive
CCCCNC(N)=O	8.26% (inactive)	–
C=C1C2CCC(C2)C1(C)C (stereo not given)	–	inactive
OCCOCCOCCOCCO	–	inactive

SMILES	ratio activity, negative = MMP loss	Potency
O=Nc1ccc(O)cc1	–	670 nM (active) and 13.7 µM (active)
CC(C)(CO)COC(=O)C(C)(C)CO	-29.4% (inactive)	–
Cc1ccc(N)c(S(=O)(=O)O)c1	6.05% (inactive)	–
COCC(=O)O	–	inactive
OC[C@@H](O)[C@H](O)[C@H](O)[C@@H](O)CO	11.3% (inactive)	–
CC[Si](OC(C)=O)(OC(C)=O)OC(C)=O	5.89% (inactive)	–
COC(=O)c1ccc(C(=O)OC)cc1	–	inactive
O=c1c(-c2ccc(O)cc2)coc2cc(O)ccc12	–	19.1 µM (active)
Cc1cc(O)cc(C)c1Cl	–	21.1 µM (active) and 21.7 µM (active)
Nc1nc2ncc(CNc3ccc(C(=O)N[C@@H](CCC(=O)O)C(=O)O)cc3)nc2c(=O)[nH]1	20.7% (inactive)	–
C=C(C)C(=O)OCC(CC)(COC(=O)C(=C)C)COC(=O)C(=C)C	–	inactive
CCOC(=O)/C=C\C(=O)OCC	2.7% [at 95.3 µM] (inactive)	–
OC[C@@H](O)[C@@H](O)[C@H](O)[C@@H](O)CO	-7.5% [at 95.3 µM] (inactive)	–
CC(C)n1c(/C=C/[C@@H](O)C[C@@H](O)CC(=O)O)c(-c2ccc(F)cc2)c2ccccc21	–	26.6 µM (active)
CCOC(=O)C1OC1c1ccccc1 (stereo not given)	–	inactive
Oc1ccc(OCc2ccccc2)cc1	–	10.1 µM (active) and 23.8 µM (active)
O=S(=O)(O)CCS	12.3% (inactive)	–
COC(=O)c1ccccc1O	–	inactive
CN(CCOc1ccc(CC2SC(=O)NC2=O)cc1)c1ccccn1 (stereo not given)	–	48.3 µM (active)
CC1Cc2ccccc2N1NC(=O)c1ccc(Cl)c(S(N)(=O)=O)c1 (stereo not given)	–	inactive
